IMPase Li inh – cell-permeable IMPase inhibitors with lithium potentiation. 210,000 compounds, 0.35% hits. AID 1457. CHO-M1 cells, IP1 TR-FRET (IP-One), carbachol + lithium. Potency, µM (highest dose often 59.4 µM), for inactives: at the top dose activity, negative = IMPase inhibition, most hits filed as inhibitors;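 further: IP1 builds up when IMPase is blocked and the TR-FRET signal falls; potency means the concentration at half of the fitted maximal effect; plate controls were basal vehicle for no effect and high inhibitor control for full effect; nearly all actives have a fitted effect of over 50% in size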
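Test compounds were applied to CHO-M1 cells previously cultured for 16–30 h at 2000 per well. A small lithium amount accompanied them; after 30 min at 37C, IP1 was quantified by TR-FRET.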
PNC inhibitor – inhibitors of perinucleolar compartment assembly. activity change (PNC), negative = inhibition, % at 10 µM. PC3M PTB-GFP, PNC prevalence imaging, 16 h; stronger effect = lower value. 140,000 compounds, 3.1% hits;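 active means readout at or below -70, meaning at least 70% loss of cells showing the perinucleolar compartment, a nuclear body marking cancer cells; inconclusive means readout between -30 and a set limit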;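 further: plate controls were DMSO wells for no effect and camptothecin positive control wells for full effect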
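Compounds are pinned in duplicate onto adhered PC3M cells stably expressing GFP-tagged PTB and incubated 16 h at 37 C. Cells are then fixed, nuclei stained with Hoechst, and PNC-positive cells counted.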
HPGD block – inhibitors of human 15-hydroxyprostaglandin dehydrogenase (HPGD); Potency, µM, without a hit: at the highest dose activity change, negative = inhibition, actives largely listed as inhibitors; P15428; 150,000 compounds, 4.3% hits; purified HPGD, NADH fluorescence kinetic, PGE2 substrate; active means well fitted inhibition curve with a large enough effect, not every such curve was filed as active; inconclusive means small, poorly fitted or top-dose-only effect, or another doubt; inactive means no such curve, though single readings can be large or run the other way; further: potency means the concentration at half of the fitted maximal effect
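20 nM HPGD preincubated 15 min at room temperature with compound in 50 mM Tris-HCl pH 8, 0.01% Tween 20. Started with 1 mM NAD+ and 30 uM prostaglandin E2; NADH fluorescence (360/450 nm) read 5 times over 30-s intervals, last minus first.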
ALDH1A1 block – blocks purified human ALDH1A1 activity | P00352 | Potency, µM (titrated, usually from 75.3 µM), inactives show at the top dose activity, negative = inhibition, actives largely listed as inhibitors | 220,000 compounds, 7.3% hits | Purified ALDH1A1, NADH fluorescence, propionaldehyde substrate; active means well fitted inhibition curve with a large enough effect, not every such curve was filed as active; inconclusive means small, poorly fitted or top-dose-only effect, or another doubt; inactive means no such curve, though single readings can be large or run the other way;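 further: potency means the concentration at half of the fitted maximal effect; plate controls were no enzyme wells and a reference inhibitor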
Target sequence (P00352 whole entry, looked up): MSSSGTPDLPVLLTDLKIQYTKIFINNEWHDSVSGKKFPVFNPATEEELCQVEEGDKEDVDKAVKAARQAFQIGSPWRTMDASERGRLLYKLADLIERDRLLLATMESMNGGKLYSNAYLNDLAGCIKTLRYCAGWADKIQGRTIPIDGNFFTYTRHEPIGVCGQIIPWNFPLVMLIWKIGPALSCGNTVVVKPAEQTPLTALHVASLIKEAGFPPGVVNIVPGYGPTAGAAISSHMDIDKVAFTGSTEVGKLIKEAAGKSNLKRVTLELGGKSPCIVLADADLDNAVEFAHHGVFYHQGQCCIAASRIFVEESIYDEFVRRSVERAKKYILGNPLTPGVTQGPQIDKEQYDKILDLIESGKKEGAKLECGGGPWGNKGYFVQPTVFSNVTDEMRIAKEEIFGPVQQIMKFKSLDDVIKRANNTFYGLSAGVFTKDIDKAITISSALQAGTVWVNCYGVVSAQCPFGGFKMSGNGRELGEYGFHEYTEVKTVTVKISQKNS
IMPase inh – IMPase inhibition in cells. P97697. CHO-M1 cells, IP1 accumulation, HTRF TR-FRET ratio. inhibition (IP1 accumulation), % at 46.1 µM. 120,000 tested, under 10 active. AID 901; active means well fitted curve in the direction sought with a large enough effect in the signal ratio, not every such curve was filed as active; inconclusive means small, poorly fitted or top-dose-only effect, or a change in a side signal; inactive means no such curve, though single readings can be large or run the other way; the % refers to the signal ratio;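 further: cells stimulated with carbachol in lithium chloride buffer; plate controls were DMSO basal wells for no effect and reference inhibitor wells for full effect; higher means more IMPase inhibition seen as more IP1 and lower FRET ratio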
Target sequence (P97697 whole entry, looked up): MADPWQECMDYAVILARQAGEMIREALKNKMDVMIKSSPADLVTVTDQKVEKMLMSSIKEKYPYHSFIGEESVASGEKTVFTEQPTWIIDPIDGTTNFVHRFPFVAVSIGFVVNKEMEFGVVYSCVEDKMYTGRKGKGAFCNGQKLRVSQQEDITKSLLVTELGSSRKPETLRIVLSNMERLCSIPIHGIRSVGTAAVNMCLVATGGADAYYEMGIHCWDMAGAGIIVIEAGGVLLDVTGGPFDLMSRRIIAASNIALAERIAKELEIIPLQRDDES
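Seeded CHO-M1 cells were dosed with compound at up to 46 uM, stimulated with carbachol for 30 min, then lysed in IP-One detection reagents. Higher IP1 lowers the TR-FRET signal.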
12-hLO inh – blocks human 12-lipoxygenase activity; 150,000 compounds, 0.12% hits; Potency, µM (series often up to 57.1 µM), inactives show at the top dose activity change, negative = inhibition, usual class: inhibitors; purified 12-hLO, xylenol orange hydroperoxide absorbance; P18054; further: potency means the concentration at half of the fitted maximal effect; nearly all actives have a fitted effect of over 55% in size
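Xylenol orange chromogenic assay: hydroperoxide from 12hLO oxidises Fe(II), giving red-shifted Fe(III)-XO absorbance. Conditions: 150 nM enzyme, 40 uM arachidonic acid, 25 mM Hepes pH 7.0, 0.01% Triton X-100, 30 min, room temperature.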
* hit, by the source's call; ? = inconclusive; / = not tested or not shown; [ ] = dose if it differs, or a comment. This is a sample that favours compounds with a hit; in the whole collection about 11% have one here. Unless noted, the call rests on the fitted dose curve; in most records, active means well fitted curve in the direction sought with a large enough effect; inconclusive means small, poorly fitted or top-dose-only effect, or another doubt; inactive means no such curve, though single readings can be large; an effect the other way counts as inactive or inconclusive. Unless noted, on the % scale 0 is the no-effect control and ±100 the full control effect.

SMILES	IMPase Li inh	PNC inhibitor	HPGD block	ALDH1A1 block	IMPase inh	12-hLO inh
CCCCC/C=C\C[C@H](O)/C=C\c1cccc(C[C@H](O)CCCCO)n1	/	/	/	/	17	-16%
CCN(CC(=O)NCc1ccc(F)cc1)Cc1nc2cc(Cl)ccc2c(=O)[nH]1	28%[38.3 µM]	12	32µM*	22µM*	12	-6%
COCCn1c(=O)c(CCc2ccccc2)nc2cnc(OCc3ccccc3)nc21	11%	/	/	25µM*	/	/
CC(C)Cn1c(N)c(C(=O)COC(=O)c2ccc([N+](=O)[O-])o2)c(=O)n(C)c1=O	9%	/	/	18µM*	/	/
CCOc1ccc(NC(=O)C2CCN(c3nnnn3-c3ccccc3)CC2)cc1	5%	?	-3%	13µM*	0	-2%
C[C@@H](O)[C@H]1C(=O)N2C(C(=O)O)=C(S[C@@H]3CN[C@H](C(=O)N(C)C)C3)[C@H](C)[C@H]12	-2%	/	-9%	-11%[20.9 µM]	1[20.6 µM]	-1%[25.6 µM]
COc1cccc(-c2nnn(CC(=O)O)n2)c1	22%[38.3 µM]	-91*	-14%	13%	-6	-6%
Cc1ccc(-c2nn(CCC#N)cc2C=C(C#N)C#N)cc1	7%	20	-21%	20µM*	9	0%
C/C=C/c1ccc(OCCCCOc2ccccc2F)c(OC)c1	-1%	-125*	-17%	?	/	-3%
O=C(Cn1cnc2scc(-c3ccccc3)c2c1=O)N1CCOCC1	7%[38.3 µM]	11	3%	6%	12	-4%
Cn1cccc1Cc1nnc(SCC(=O)Nc2ccc3c(c2)OCCO3)n1-c1ccc(F)cc1	-1%	4	0%	20µM*	1	1%
COc1ccc(-c2cc(C(F)F)nn2-c2ccc(S(N)(=O)=O)cc2)cc1F	4%	/	-18%	17%	/	-3%
C=CCn1c(SCC(=O)NC(=O)c2cccc([N+](=O)[O-])c2)nnc1-c1ccccc1F	-1%	44	-16%	-2%	/	-3%
Nc1ncnc2c1ncn2[C@@H]1O[C@H](C(=O)NC2CC2)[C@@H](O)[C@H]1O	0%	/	/	4%	/	/
COc1ccc(NC(=O)CC2Nc3ccccc3NC2=O)cc1 (stereo unspecified)	/	/	/	/	-9	/
O=C(c1cc(C(F)(F)F)cc(C(F)(F)F)c1)N1CCC[C@@]2(CCN(c3ccncc3)C2)C1	2%	/	-3%	8%	/	1%
CC(=O)Oc1cc(OC(C)=O)c2c(c1)OC(c1ccc(OC(C)=O)c(OC(C)=O)c1)C(OC(C)=O)C2 (stereo unspecified)	12%	/	3%	4%	/	-2%
COc1ccc(CCNC(=O)CSc2nnc(Cn3c(=O)sc4ccccc43)n2C)cc1OC	/	-15	/	0%	2	-4%
COc1ccccc1C(=O)N/C(=C\c1ccccc1)C(=O)NC(C)C(=O)O (stereo unspecified)	2%	/	/	8%	/	/
CCOC(=O)c1cc(C(=O)OCC)c(=O)[nH]c1C	-3%	16	-28%	?	/	-4%
CCOC(=O)c1snc(-c2ccc(F)cc2)c1N	-25%[38.3 µM]	30	?	10µM*	1	-9%
CCC(=O)NC(=S)Nc1ccc(NC(=O)COc2ccccc2)cc1	-3%	-1	-17%	25µM*	-3	0%
O=C(NCc1ccc(Cl)cc1)C1CCN(S(=O)(=O)c2cc([N+](=O)[O-])ccc2Cl)CC1	15%	-29	-5%	1.4µM*	1	4%
O=C(C1=C[C@H](C2CC2)C[C@H](OCCCCO)O1)N1CCN(Cc2ccccc2)CC1	-2%	/	/	?	/	/
CCCCCCn1c(CN2CCN(Cc3ccccc3)CC2)nc2c1c(=O)n(C)c(=O)n2C	18%	?	-9%	?	9	-2%
SMILES	IMPase Li inh	PNC inhibitor	HPGD block	ALDH1A1 block	IMPase inh	12-hLO inh
COc1cnc(-c2ccccn2)nc1Sc1ccccc1	18%	/	/	10µM*	/	/
N=C(N)SCc1nc(-c2ccc(Cl)cc2)no1	3%	/	-9%	-13%[13.5 µM]	/	7%[11.4 µM]
CCCCC(=O)NNC(=S)NC(=O)c1ccc([N+](=O)[O-])cc1	1%	/	/	5.6µM*	/	/
CCCC(CCC)=NNC(=O)CN(Cc1ccccc1)S(=O)(=O)c1ccccc1	12%	0	-14%	8.9µM*	/	-7%
CC1CCc2sc(C(=O)NN)cc2C1 (stereo unspecified)	-5%	/	/	7.1µM*	/	/
NC(=S)Nc1cc2ccccc2c2ccccc12	-8%[38.3 µM]	?	-8%	0.4µM*	-13	?
COc1ccc2c(c1)OC/C(=C\c1ccc(OC)c(O)c1)C2=O	33%	/	11µM*	5.6µM*	/	-24%
CC(=O)C1=C(C)NC(SCC(N)=O)=C(C#N)C1c1ccco1 (stereo unspecified)	5%	/	/	-12%	/	/
N#C/C(=C/c1ccc(N2CCCCC2)o1)C(=O)Nc1ccc2ccccc2c1	10%	-91*	?	?	/	0%
Cc1cc(C)c(NS(=O)(=O)c2ccc(NC(=O)c3cccs3)cc2)c(C)c1	11%	25	-12%	3%	/	2%
O=C(CCN1CCCCC1)c1csc2ccccc12	-2%	/	-13%	0.14µM*	/	-9%[11.4 µM]
COc1ccc(CCNc2nc3ccccc3n3nnnc23)cc1OC	10µM*	2	-14%	8%	1	-4%
NC[C@H]1O[C@H](n2cnc3c(N)ncnc32)C[C@@H]1O	-7%	/	-11%	-6%[13.5 µM]	/	3%[11.4 µM]
COCCCNC(=O)C1CCCN(S(=O)(=O)c2ccc(C)cc2)C1 (stereo unspecified)	5%	-100*	-16%	0%	9	-1%
CN(C)C(CNC(=O)NC1CCCCC1)c1cccnc1 (stereo unspecified)	6%[38.3 µM]	63	-6%	16%	5	8%
CCCn1c(C)nc2c(NCCN(C)C)nc(C)nc21	-3%	/	-19%	1%	/	-3%
Cc1ccc(S(=O)(=O)Oc2ccc(/C=C(/NC(=O)c3ccccc3)C(=O)NCC(=O)O)cc2)cc1	7%	/	/	5µM*	/	/
COCC(=O)N1CCC2(CCCN(Cc3cc(C(F)(F)F)cc(C(F)(F)F)c3)C2)CC1	8%	/	-7%	3%	/	1%
COc1ncc2nc(-c3cc(F)cc(F)c3)c(=O)n(Cc3cccs3)c2n1	17%	/	-24%	?	/	-9%
CCOC(=O)C1CCN(c2cc3c(cc2NC(=O)c2ccc(Cl)cc2)n(C)c(=O)n3C)CC1	/	/	/	/	-4	/
Cc1cccc(NC(=S)Nc2cccc(C(F)(F)F)c2)n1	-6%	31	-15%	3%	/	-25%
O=C(CN1C(=O)S/C(=C/c2ccc(N3CCOCC3)cc2)C1=O)N1CCOCC1	4%	-7	-11%	?	/	-1%
CCN(CC)c1ccc(NC(=S)NC(=O)c2cccs2)cc1	14%	/	/	8.9µM*	/	/
COc1ccc(NC(=S)Nc2ccc(Oc3ccccc3)cc2)cc1	8%[38.3 µM]	46	-7%	?	-1	-17%
CCN(CC)c1ccc(S(=O)(=O)Nc2cc(Cl)ccc2Cl)cc1NC(=S)NC(=O)C1CCCC1	8%	-19	-30%	22µM*	/	-23%
COc1ccc(CCNC(=O)Cc2ccc(OCc3ccccc3)c(OC)c2[N+](=O)[O-])cc1OCc1ccccc1	31%[38.3 µM]	-101*	-18%	?	13	-9%
